Experiment in all cases: cell viability relative to vehicle control; higher = less cytotoxic
Common to all, as to conditions: 10 µM

For one assay, the system named is K562. An outline of the steps: (§1)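 Screening covered the Selleck bioactive, kinase and epigenetic probe libraries, less identity-inconsistent compounds, on CRISPR-edited mutant clones and isogenic wild-type clones of four leukaemia lines. Cells, at 2000 per well in 50 µL medium, received a single 10 µM acoustically dispensed dose. After 48 h the supernatant was removed and CellTiter-Glo luminescence was read. Viability was analysed in Genedata Screener as percent of the on-plate vehicle control.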

For a further assay, the system named is MARIMO. An outline of the steps:
as §1

For another assay, the system named is MOLM14. An outline of the steps: as §1
The subject of the next assay is OCI-AML2. An outline of the steps: as §1

Several values for one entry are separate records, joined by “and”; a condition that tells them apart may be missing. Equal entries are not always repeated. Structures can show the parent of a compound that is named as a salt.

For `CC(C)[N+]1(C)[C@@H]2CC[C@H]1C[C@@H](OC(=O)C(CO)c1ccccc1)C2` (stereo not given in full) [Ipratropium bromide], the cell viability in the assay on K562 (SRSF2 genotype: SRSF2 P95H/wt) is 113% and 109%; in the assay on K562 (SRSF2 genotype: SRSF2 wt/wt), 105%; in the assay on MARIMO (SRSF2 genotype: SRSF2 P95H/wt), 99.5%; in the assay with MARIMO (SRSF2 genotype: SRSF2 wt/wt), 105%; with MOLM14 (SRSF2 genotype: SRSF2 P95H/wt), 99.8%; with MOLM14 (SRSF2 genotype: SRSF2 wt/wt) it was 105%. Moreover, the values for the cell viability in the assay on OCI-AML2 (SRSF2 genotype: P95H/wt) and in the assay with OCI-AML2 (SRSF2 genotype: wt/wt) were 99.1% and 118%, respectively.
Take `CN1CC[C@H](c2c(O)cc(O)c3c(=O)cc(-c4ccccc4Cl)oc23)[C@H](O)C1` [Flavopiridol (Alvocidib)]: the cell viability with K562 (SRSF2 genotype: SRSF2 P95H/wt) is 6.41% and 17.6%; in the assay with K562 (SRSF2 genotype: SRSF2 wt/wt) it was 8.24%; with MARIMO (SRSF2 genotype: SRSF2 P95H/wt), 10.4%; with MARIMO (SRSF2 genotype: SRSF2 wt/wt), 4.67%; in the assay with MOLM14 (SRSF2 genotype: SRSF2 P95H/wt), 3.1%; in the assay on MOLM14 (SRSF2 genotype: SRSF2 wt/wt), 0.32%. For the same molecule, the cell viability with OCI-AML2 (SRSF2 genotype: P95H/wt) was 4.93%; in the assay with OCI-AML2 (SRSF2 genotype: wt/wt), 15.2%.
Take `CN(C)[C@@H](CCOc1cccc2ccccc12)c1ccccc1` [Dapoxetine hydrochloride (Priligy)]: the cell viability in the assay on K562 (SRSF2 genotype: SRSF2 P95H/wt) was 65.8% and 82.9%; in the assay with K562 (SRSF2 genotype: SRSF2 wt/wt), 73%; with MARIMO (SRSF2 genotype: SRSF2 P95H/wt), 52.7%; with MARIMO (SRSF2 genotype: SRSF2 wt/wt), 59%; in the assay with MOLM14 (SRSF2 genotype: SRSF2 P95H/wt), 53.9%; with MOLM14 (SRSF2 genotype: SRSF2 wt/wt), 58.8%. Further, the cell viability is 58.9% with OCI-AML2 (SRSF2 genotype: P95H/wt) and 63.1% in the assay on OCI-AML2 (SRSF2 genotype: wt/wt).
For the molecule `COc1cc2nccc(Oc3ccc(NC(=O)C4(C(=O)Nc5ccc(F)cc5)CC4)cc3)c2cc1OC` [Cabozantinib malate], the cell viability is 21% and 29.7% with K562 (SRSF2 genotype: SRSF2 P95H/wt); 23.6% in the assay on K562 (SRSF2 genotype: SRSF2 wt/wt); 67.3% with MARIMO (SRSF2 genotype: SRSF2 P95H/wt); 87.3% in the assay on MARIMO (SRSF2 genotype: SRSF2 wt/wt); 6.23% in the assay with MOLM14 (SRSF2 genotype: SRSF2 P95H/wt); 7.8% with MOLM14 (SRSF2 genotype: SRSF2 wt/wt). In addition, the cell viability in the assay on OCI-AML2 (SRSF2 genotype: P95H/wt) was 23.3%; in the assay with OCI-AML2 (SRSF2 genotype: wt/wt), 27.8%.
As for `Cn1ccnc1S` [Methimazole (Tapazole, Northyx)], the cell viability with K562 (SRSF2 genotype: SRSF2 P95H/wt) is 101% and 94.7%; in the assay on K562 (SRSF2 genotype: SRSF2 wt/wt) it was 95.5%; with MARIMO (SRSF2 genotype: SRSF2 P95H/wt), 99.3%; in the assay with MARIMO (SRSF2 genotype: SRSF2 wt/wt) it was 99.8%; in the assay on MOLM14 (SRSF2 genotype: SRSF2 P95H/wt), 97.7%; in the assay with MOLM14 (SRSF2 genotype: SRSF2 wt/wt) it was 97.6%. Besides, the cell viability in the assay on OCI-AML2 (SRSF2 genotype: P95H/wt) is 93.2%; with OCI-AML2 (SRSF2 genotype: wt/wt), 100%.
Turning to `CC1(C)CC[C@]2(C(=O)O[C@@H]3O[C@H](CO)[C@@H](O)[C@H](O)[C@H]3O)CC[C@]3(C)C(=CC[C@@H]4[C@@]5(C)CC[C@H](O[C@@H]6O[C@H](C(=O)O)[C@@H](O)[C@H](O)[C@H]6O[C@@H]6O[C@H](CO)[C@@H](O)[C@H](O)[C@H]6O)C(C)(C)[C@@H]5CC[C@]43C)[C@@H]2C1` [Ginsenoside Ro], the cell viability is 101% and 95.6% in the assay with K562 (SRSF2 genotype: SRSF2 P95H/wt); 95.9% with K562 (SRSF2 genotype: SRSF2 wt/wt); 102% with MARIMO (SRSF2 genotype: SRSF2 P95H/wt); 110% in the assay with MARIMO (SRSF2 genotype: SRSF2 wt/wt); 100% in the assay on MOLM14 (SRSF2 genotype: SRSF2 P95H/wt); 98.5% with MOLM14 (SRSF2 genotype: SRSF2 wt/wt). Moreover, the cell viability came out at 97.8% in the assay on OCI-AML2 (SRSF2 genotype: P95H/wt) and 109% with OCI-AML2 (SRSF2 genotype: wt/wt).
In the case of `Cc1n[nH]c2ncc(C(=O)N3CCC[C@H]3c3ccc(Cl)cc3)cc12`, the cell viability in the assay with K562 (SRSF2 genotype: SRSF2 P95H/wt) is 101% and 98.5%; with K562 (SRSF2 genotype: SRSF2 wt/wt), 99.8%; in the assay on MARIMO (SRSF2 genotype: SRSF2 P95H/wt) it was 101%; with MARIMO (SRSF2 genotype: SRSF2 wt/wt), 128%; in the assay on MOLM14 (SRSF2 genotype: SRSF2 P95H/wt) it was 88.8%; in the assay on MOLM14 (SRSF2 genotype: SRSF2 wt/wt), 105%. Besides, the cell viability with OCI-AML2 (SRSF2 genotype: P95H/wt) amounted to 91.4%; in the assay on OCI-AML2 (SRSF2 genotype: wt/wt) it was 92.8%.
Regarding `COc1cccc2c1C(=O)c1c(O)c3c(c(O)c1C2=O)C[C@@](O)(C(=O)CO)C[C@@H]3O[C@H]1C[C@H](N)[C@@H](O)[C@H](C)O1` [Epirubicin Hydrochloride], the cell viability with K562 (SRSF2 genotype: SRSF2 P95H/wt) was 4.6% and 11.6%; in the assay with K562 (SRSF2 genotype: SRSF2 wt/wt) it was 7.29%; in the assay with MARIMO (SRSF2 genotype: SRSF2 P95H/wt) it was 4.26%; in the assay on MARIMO (SRSF2 genotype: SRSF2 wt/wt) it was 2.14%; in the assay on MOLM14 (SRSF2 genotype: SRSF2 P95H/wt), 1.38%; in the assay with MOLM14 (SRSF2 genotype: SRSF2 wt/wt) it was 0.76%. Besides, the cell viability was determined as 1.59% with OCI-AML2 (SRSF2 genotype: P95H/wt) and 11.3% with OCI-AML2 (SRSF2 genotype: wt/wt).
For `OCc1ccc(O[C@@H]2O[C@H](CO)[C@@H](O)[C@H](O)[C@H]2O)cc1` [Gastrodin (Gastrodine)], the cell viability with K562 (SRSF2 genotype: SRSF2 P95H/wt) was 102% and 101%; in the assay on K562 (SRSF2 genotype: SRSF2 wt/wt), 99.8%; with MARIMO (SRSF2 genotype: SRSF2 P95H/wt), 107%; in the assay on MARIMO (SRSF2 genotype: SRSF2 wt/wt), 101%; in the assay on MOLM14 (SRSF2 genotype: SRSF2 P95H/wt), 105%; in the assay with MOLM14 (SRSF2 genotype: SRSF2 wt/wt), 104%. For the same molecule, the results for the cell viability with OCI-AML2 (SRSF2 genotype: P95H/wt) and in the assay on OCI-AML2 (SRSF2 genotype: wt/wt) were 104% and 98.3%, respectively.
Regarding `CC1(C)OC[C@@H](COC(=O)CCc2ccc(OC[C@@H](O)CNCCNC(=O)N3CCOCC3)cc2)O1` [Landiolol hydrochloride], the cell viability was 93.9% and 87.6% with K562 (SRSF2 genotype: SRSF2 P95H/wt); 101% in the assay on K562 (SRSF2 genotype: SRSF2 wt/wt); 97.6% in the assay on MARIMO (SRSF2 genotype: SRSF2 P95H/wt); 92.6% in the assay on MARIMO (SRSF2 genotype: SRSF2 wt/wt); 97.6% in the assay on MOLM14 (SRSF2 genotype: SRSF2 P95H/wt); 98.2% in the assay on MOLM14 (SRSF2 genotype: SRSF2 wt/wt). In addition, the cell viability with OCI-AML2 (SRSF2 genotype: P95H/wt) was determined as 98.3%; with OCI-AML2 (SRSF2 genotype: wt/wt) it was 102%.

The values above are taken from the supplement of paper PMC10981050.
